Our source for the Potency values is PubChem BioAssay (NCATS).

Inconclusive results are not listed. Entries that show only a call come without a potency. The source made the active and inactive calls. Calls come from the whole dose curve; as a rule, active = well fitted inhibition curve with a large enough effect; inconclusive = small, poorly fitted or top-dose-only effect; inactive = flat fitted curve, though single readings scatter.

Sequence of Calcium and integrin-binding protein 1 (Homo sapiens) (Q99828 whole entry, looked up): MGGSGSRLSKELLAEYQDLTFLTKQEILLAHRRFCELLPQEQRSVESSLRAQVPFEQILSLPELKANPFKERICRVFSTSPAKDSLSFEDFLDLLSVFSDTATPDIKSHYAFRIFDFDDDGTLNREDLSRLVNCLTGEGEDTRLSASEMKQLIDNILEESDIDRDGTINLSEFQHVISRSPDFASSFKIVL

The target of the assay is Calcium and integrin-binding protein 1 (Homo sapiens) (UniProt Q99828). The assay can be described thus: Primary qHTS for Identification of Calcium Integrin Binding Protein 1 (CIB1) Competitor (AID 1508620).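 Note: GST tagged CIB1 binding a fluorescein labelled alphaIIb integrin peptide tracer; top concentration of the series differs between compounds.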 The note with it: CIB1-GST / FITC-alphaIIb peptide fluorescence polarization; series mostly up to 114 µM. The essentials:
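CIB1-GST (1 uM final) and compound incubated 15 min at room temperature before adding FITC-alphaIIb peptide tracer (100 nM final). Competition for binding read by fluorescence polarization (ex 480, em 540) after another 15 min at room temperature.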
On to `O=C(Cc1ccc(Cl)c(Cl)c1)Nc1ccc([S+](=O)([O-])Nc2cccc([N+](=O)[O-])c2)cc1`, for which the Potency entry is “inactive”.
Next, `O=C1CN(S(=O)(=O)c2ccc3c(c2)OCCO3)CCN1S(=O)(=O)c1c(F)cccc1F`: “inactive”; `Cc1cccc2c1NC(=O)/C2=C/c1cc(Cl)c(O)c(Cl)c1`: “inactive”.
Turning to `Cc1cc(NS(=O)(=O)c2ccc(NC(=O)Cc3ccc(C)c(F)c3)cc2)no1`, the Potency entry was “inactive”.
With `Cc1nnc(-c2cnn(C)c2)n1CCCn1ccnc1`, the Potency entry is “inactive”.
Next, `Cc1ccnc(NC(=S)N2CCN(c3cc(Cl)cc(Cl)c3)CC2)c1`: “inactive”; `O=C1CCc2cc(S(=O)(=O)Nc3ccccc3-c3ccccc3)ccc2N1`: “inactive”.
With `O=C(c1ccccc1)N(C(=O)c1ccccc1)c1ncnc2c1C(c1ccccc1)c1c(ccc3ccccc13)O2` (configuration not stated) the entry was “inactive”.
With `Cc1c(C(=O)OCC(C)(C)C)[nH]c2c1C(=O)CC(c1ccco1)C2` (configuration not stated) the entry was “inactive”; with `COc1ccc(N2C[C@]34C=C[C@H](O3)C(C(=O)O)C4C2=O)cc1OC` (some centres not stated), “inactive”.
Take `COc1cc(Cn2ncc3c4sc(C)cc4n(C)c3c2=O)cc(OC)c1`: the Potency entry is “inactive”.
With `O=C(Cn1nc(-c2ccccc2)ccc1=O)NCCc1ccccc1` the entry was “inactive”; with `Nc1cccc(-c2ccc(NC(=O)c3cccs3)cn2)c1`, “inactive”.
Turning to `COc1ccc(OCc2nnc3n2N=C(c2ccccc2)CS3)cc1`, the Potency result is “inactive”.
Next, `COc1cccc(S(=O)(=O)N2CCN(S(=O)(=O)c3ccc4c(c3)OCCO4)CC2)c1`: “inactive”; `O=C1c2ccccc2C(=O)N1c1noc2ccccc12`: “inactive”.
With `COc1ccc(-n2c(C)c(C(C)=O)c3ccccc32)cc1` the entry was “inactive”.
